In PubChem BioAssay (NCI):
Compounds without any hit were thinned out: in the full panel of roughly 83,000, 20% have a hit.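 Method: cells in 96-well plates; compound added at one concentration; 48 h incubation; percent growth measured; values under 10 scored active.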 Unmarked numbers belong to inactive results. Active and inactive are the calls of the source.

Key:
Assay in all cases: NCI-60 one-dose screen, 48 h (100 = growth as untreated, 0 = no growth, -100 = all killed)
Conditions in all cases: 10 µM unless noted
NCI-H23 lung = tested on: NCI-H23 lung
NCI-H226 lung = tested on: NCI-H226 lung
NCI-H322M lung = tested on: NCI-H322M lung
HOP-62 NSCLC = tested on: HOP-62 NSCLC
NCI-H460 lung = tested on: NCI-H460 lung
HOP-92 NSCLC = tested on: HOP-92 NSCLC
NCI-H522 lung = tested on: NCI-H522 lung
A549/ATCC NSCLC = tested on: A549/ATCC NSCLC
786-0 renal = tested on: 786-0 renal
DU-145 prostate = tested on: DU-145 prostate
K-562 leukemia = tested on: K-562 leukemia
MALME-3M melanoma = tested on: MALME-3M melanoma
MDA-MB-231 breast = tested on: MDA-MB-231 breast
RXF 393 renal = tested on: RXF 393 renal
SF-268 CNS = tested on: SF-268 CNS
SF-295 CNS = tested on: SF-295 CNS
SF-539 CNS = tested on: SF-539 CNS
UACC-257 melanoma = tested on: UACC-257 melanoma
M14 melanoma = tested on: M14 melanoma

Row | Structure (SMILES) | growth (NCI-H23 lung) | growth (NCI-H226 lung) | growth (NCI-H322M lung) | growth (HOP-62 NSCLC) | growth (NCI-H460 lung) | growth (HOP-92 NSCLC) | growth (NCI-H522 lung) | growth (A549/ATCC NSCLC) | growth (786-0 renal) | growth (DU-145 prostate) | growth (K-562 leukemia) | growth (MALME-3M melanoma) | growth (MDA-MB-231 breast) | growth (RXF 393 renal) | growth (SF-268 CNS) | growth (SF-295 CNS) | growth (SF-539 CNS) | growth (UACC-257 melanoma) | growth (M14 melanoma)
1 | CCCCNCC(=O)Nc1ccc(C(=O)OCC)cc1 | 105% | 89.8% | 105% | 98.7% | 106% | 79.6% | 69.1% | 95.3% | 99.6% | 114% | 92.4% | 106% | 103% | 110% | 104% | 99.4% | 105% | 103% | 97.3%
2 | O=S(=O)(NCCNc1cc(-c2c(-c3cccc(O)c3)nc3sccn23)ccn1)c1ccc(Cl)cc1 | 79.1% | 62.4% | 86% | 103% | 58.3% | 74.7% | 66.1% | 57.6% | 62.1% | 67.8% | 42.5% | 94% | 80.6% | 71.7% | 47.9% | 85% | 91.8% | 95.2% | 68.2%
3 | CCOC(=O)c1c(C)nc2c(c1N)/C(=C/c1cc(OC)c(OC)c(OC)c1)C(=O)N2c1ccc(OC)cc1 | 78.8% | 86.7% | 88.4% | 128% | 48.5% | 40.7% | 50.4% | 88.8% | 44.5% | 16.3% | 23.4% | 76% | 67% | 87.2% | 45.9% | 88.1% | 80.2% | 73.6% | 43.6%
4 | O=C(c1ccccc1)c1ccc(N2C(=O)C3C4c5ccccc5C(/C=C/C(=O)c5ccccn5)(c5ccccc54)C3C2=O)cc1 (centres undefined) | 14.2% | 12.7% | 74.9% | 24.3% | 6.4% (active) | 55.6% | 30.6% | 44.3% | 2.11% (active) | 21.4% | 15.9% | -18.2% (active) | -8.96% (active) | -48.5% (active) | 43.4% | 10.8% | -10.9% (active) | 43.6% | 21.3%
5 | N#Cc1c(Oc2ccc([N+](=O)[O-])cc2)nc2sc3cc(Cl)ccc3n2c1=N | 73.7% | 56.8% | 98.2% | 107% | 96.5% | 83.7% | 93.7% | 72.9% | 64.3% | 105% | 118% | -10.6% (active) | 97.3% | 32.6% | 64.9% | 76.4% | 106% | 57.6% | 78%
6 | O=C1NN(C(=O)c2ccc(O)cc2)C(c2ccccc2)=N/C1=C\c1cn(-c2ccccc2)nc1-c1ccccc1 | 98.3% | 103% | 97% | 92% | 100% | 94.9% | 85% | 99.7% | 94% | 92% | 93.7% | 99% | 106% | 107% | 96.8% | 95% | 89.1% | 93.8% | 96.2%
7 | CC(=O)Nc1ccc2c(c1)Cc1c(F)cccc1-2 | 94.9% | 89.4% | 112% | 116% | 92.2% | 89% | 89% | 92% | 115% | 102% | 120% | 130% | 101% | 99% | 83.7% | 109% | 99.4% | 110% | 119%
8 | C=C1C(=O)O[C@H]2[C@H]1CC/C(COC(=O)/C=C/C(=O)NCc1ccc(Cn3c(=O)sn(-c4ccccc4)c3=O)cc1)=C\CC[C@@]1(C)O[C@@H]21 | 49.7% | 14.5% | 89.9% | 85.5% | 91.9% | -53.7% (active) | -80.1% (active) | 80.2% | -19.1% (active) | 8.63% (active) | -0.361% (active) | -57.8% (active) | -39.9% (active) | -86.6% (active) | -6.21% (active) | 100% | -39.1% (active) | -11.4% (active) | -36% (active)
9 | O=C1NCC(=O)N(Cc2ccco2)[C@H]1Cc1ccccc1 | 100% | 89% | 112% | 81.6% | 103% | 88.7% | 88.2% | 102% | 95.1% | 110% | 107% | 110% | 89.1% | 117% | 102% | 96.5% | 97.9% | 86.9% | 98.2%
10 | CC(C)n1nc(C#Cc2cccc(O)c2)c2c(N)ncnc21 | -28.4% (active) | -41.8% (active) | -30.3% (active) | -52.5% (active) | -5.33% (active) | -70.5% (active) | -44.5% (active) | -60% (active) | -72% (active) | -6.9% (active) | -23% (active) | -74.9% (active) | -67.7% (active) | -87.2% (active) | -49.4% (active) | -71.9% (active) | -75.4% (active) | -41.4% (active) | -63.8% (active)
11 | CCOC(=O)c1c(C)[nH]c(C(=O)CCC(=O)OC)c1C | 98.3% | 95.8% | 98.5% | 98.7% | 110% | 84.6% | 72.5% | 93.3% | 92.9% | 100% | 102% | 98.7% | 115% | 112% | 98.3% | 91.8% | 100% | 112% | 97.5%
12 | CCn1c(Sc2nnc(NC(C)=O)s2)nc2c1c(=O)n(C)c(=O)n2C | 82.2% | 93.9% | 96.5% | 99.4% | 103% | 77.6% | 93.5% | 98.7% | 99.6% | 99.2% | 95.6% | 99.1% | 96% | 91.2% | 90.8% | 98% | 92.5% | 103% | 91.4%
13 | CNC1(C#N)CCN(Cc2ccccc2)CC1 | 97.6% | 104% | 336% | 87.2% | 108% | 85.1% | 90.1% | 98.1% | 73.1% | 113% | 104% | 226% | 112% | 99.1% | 100% | 95.2% | 100% | 101% | 94%
14 | CN(C)c1ccc(/C=C/c2c(F)cccc2F)cc1 | 83.9% | 94.1% | 92.7% | 74.4% | 107% | 81% | 76.4% | 82.6% | 105% | 105% | 115% | 90.1% | 110% | 108% | 93.7% | 96.6% | 98.3% | 89% | 93.2%
15 | CCCCCOC(=O)c1ccc(NC(=O)CNCC(C)C)cc1 | 99.4% | 84.7% | 91.9% | 85.1% | 103% | 53.8% | 70.1% | 88.4% | 99.9% | 102% | 88.8% | 107% | 57.7% | 89.7% | 95.9% | 100% | 102% | 99.3% | 97.4%
16 | O=C1N(c2ccccc2)C(=S)N[C@]12[C@H](c1ccccc1)C1CCCN1[C@]21C(=O)NC2C=CC(Cl)=C[C@H]21 (some centres undefined) | 96.2% | 82.5% | 99.2% | 91.5% | 102% | 56.7% | 61.8% | 75.4% | 97% | 103% | 81.5% | 97% | 88.4% | 100% | 101% | 103% | 103% | 69.8% | 81.9%
